According to PubChem BioAssay (NCI):
The panel holds about 83,000 compounds, 20% with a hit somewhere; the sample as a whole holds those more often.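 Method: cells in 96-well plates; compound added at one concentration; 48 h incubation; percent growth measured; values under 10 scored active.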 Values without a mark were called inactive. The source made the active and inactive calls.

Assays:
Assay in all cases: NCI-60 one-dose screen, 48 h (100 = growth as untreated, 0 = no growth, -100 = all killed)
Conditions in all cases: 10 µM unless noted
[1] = tested on: SR leukemia
[2] = tested on: RPMI-8226 leukemia
[3] = tested on: OVCAR-8 ovarian
[4] = tested on: OVCAR-5 ovarian
[5] = tested on: OVCAR-4 ovarian
[6] = tested on: SK-OV-3 ovarian
[7] = tested on: IGROV1 ovarian
[8] = tested on: OVCAR-3 ovarian
[9] = tested on: HS 578T breast
[10] = tested on: NCI/ADR-RES ovarian
[11] = tested on: T-47D breast
[12] = tested on: BT-549 breast
[13] = tested on: MDA-MB-435 melanoma
[14] = tested on: SW-620 colon
[15] = tested on: MCF7 breast
[16] = tested on: HCT-116 colon
[17] = tested on: HCC-2998 colon
[18] = tested on: KM12 colon

SMILES | growth [1] | growth [2] | growth [3] | growth [4] | growth [5] | growth [6] | growth [7] | growth [8] | growth [9] | growth [10] | growth [11] | growth [12] | growth [13] | growth [14] | growth [15] | growth [16] | growth [17] | growth [18]
Cc1ccc(-c2nc([P+](c3ccccc3)(c3ccccc3)c3ccccc3)c(N3CCOCC3)o2)cc1 | 5.72% (active) | -24.2% (active) | 3.78% (active) | 18.9% | 12.3% | -43.9% (active) | 1.46% (active) | -0.275% (active) | 16.8% | 86% | -20.4% (active) | -13% (active) | -6.62% (active) | 9.9% (active) | 2.74% (active) | 1.88% (active) | 14.1% | -22.4% (active)
CCN(CC)C(=O)CCCCCn1c2ccccc2c2c3c(c4c5ccccc5[nH]c4c21)C(=O)N(O)C3=O | 5.8% (active) | 16.1% | 20.8% | 104% | 56.6% | 79.5% | 27.6% | 46.5% | 71.1% | 12.7% | 28.2% | 56.8% | 25.3% | 70.1% | 18.5% | 37.8% | 44% | 30.8%
COc1ccc(C2NC(=O)Nc3ccccc32)c(OC)c1 (stereo not drawn) | 91.7% | 108% | 101% | 112% | 105% | 95.3% | 98.2% | 112% | 94.8% | 99% | 91.4% | 109% | 101% | 114% | 84.6% | 104% | 92.7% | 110%
CC1(C)CC[C@]2(C(=O)NCCNCCN)CC[C@]3(C)C(=CC[C@@H]4[C@@]5(C)CCC(=O)C(C)(C)[C@@H]5CC[C@]43C)[C@@H]2C1 | -45.6% (active) | -19.9% (active) | 21.4% | 106% | 65.3% | 89.9% | 23.8% | -27.2% (active) | 79% | 93.2% | -71.1% (active) | 83.5% | 61% | -78.4% (active) | -23.8% (active) | -54% (active) | 24.5% | 9.99% (active)
Cc1nn2c(-c3nc4cc(Cl)c(Cl)cc4[nH]3)c(-c3ccc(F)cc3)nc2s1 | 41.1% | 20.6% | 8.25% (active) | 23.8% | -60% (active) | -73.1% (active) | 21.2% | -13.2% (active) | 1.04% (active) | 21.4% | -0.149% (active) | 44.2% | 26.6% | 39.5% | 40.1% | 2.83% (active) | 75.8% | 39.3%
Cc1ccc(-c2nc([P+](c3ccccc3)(c3ccccc3)c3ccccc3)c(N3C[C@H]4C[C@H](C3)c3cccc(=O)n3C4)o2)cc1 | 87.9% | 11.5% | 86.6% | 105% | 77.3% | 123% | 46.4% | 54% | 94.4% | 94.9% | 38.5% | 56.2% | 44.4% | 85.6% | 67.3% | 88.2% | 71.3% | 43.6%
Cc1cc(Cl)nc(N(CCCNc2ccnc3cc(Cl)ccc23)Cc2ccco2)n1 | -13.7% (active) | -28.9% (active) | 14.5% | 31.9% | 32% | 40.8% | 15.3% | 35.7% | 58.8% | 5.99% (active) | 3.69% (active) | 8.06% (active) | 22.8% | 20% | 12.2% | 3.68% (active) | 22% | 22.4%
O=C1CCCC=CC[C@H]2C=C(Cl)C(=O)C2=CC[C@H](CCCCC(F)(F)F)OC(=O)CCCC=CC[C@H]2C=C(Cl)C(=O)C2=CC[C@H](CCCCC(F)(F)F)OC(=O)CCCC=CC[C@H]2C=C(Cl)C(=O)C2=CC[C@H](CCCCC(F)(F)F)O1 | 11.6% [6.25 µM] | 4.9% [6.25 µM] (active) | 8.78% [6.25 µM] (active) | 140% [6.25 µM] | 68.7% [6.25 µM] | 119% [6.25 µM] | 43.7% [6.25 µM] | 14.3% [6.25 µM] | 81.9% [6.25 µM] | 97.6% [6.25 µM] | 71.2% [6.25 µM] | 78.5% [6.25 µM] | 30.6% [6.25 µM] | 17.3% [6.25 µM] | 30.5% [6.25 µM] | 7.18% [6.25 µM] (active) | 98.5% [6.25 µM] | 94.3% [6.25 µM]
C[Si](C)(C)Cc1ccccc1 | 143% | 71.6% | 107% | 94.1% | 113% | 112% | 125% | 127% | 120% | 105% | 113% | 110% | 113% | 107% | 105% | 107% | 114% | 108%
N#CCCCCCn1c2ccccc2c2c3c(c4c5ccccc5n(CCCCCC#N)c4c21)C(=O)N(O)C3=O | 42.9% | 37.7% | 69.4% | 109% | 93.4% | 71.2% | 75.2% | 96.1% | 92.7% | 85.9% | 75.7% | 75% | 91.3% | 106% | 72.2% | 71.3% | 80.8% | 71.8%
C=C(C)[C@@H]1CC[C@]2(c3nnc(-c4ccncc4)o3)CC[C@]3(C)[C@H](CC[C@@H]4[C@@]5(C)CCC(=O)NC(C)(C)[C@@H]5CC[C@]43C)[C@@H]12 | 78.3% | 81.4% | 92.6% | 112% | 89.5% | 100% | 92.3% | 44.6% | 95.8% | 97.5% | 100% | 89.8% | 101% | 103% | 92.9% | 88.8% | 103% | 98.9%
COc1cc2c(cc1-c1c(C)noc1C)ncc1nc(C3CC3)n([C@H](C)COC(F)F)c12 | 25.5% | 17.8% | 46.3% | 84.2% | 58.7% | 1.36% (active) | 58.6% | 42% | 8.14% (active) | 40.1% | 32.7% | 71.6% | 44.3% | 62.7% | 21.7% | 37% | 57.3% | 51.5%
COc1ccc(-c2nc(Nc3ccc(-c4nc5ccccc5[nH]4)cc3)nc(N3CCOCC3)n2)cc1 | 6.01% (active) | -13.8% (active) | 39.2% | 66.3% | 59.8% | 19.6% | 33.7% | 5.15% (active) | -11.9% (active) | 34.2% | 16.1% | 5.16% (active) | -38% (active) | 3.57% (active) | -44.3% (active) | 4.8% (active) | -19.8% (active) | 12.4%
COc1cccc2c1C(=O)c1c(O)c3c(c(O)c1C2=O)C[C@@](O)(C(=O)CO)C[C@@H]3OC1C[C@H](N)[C@H](O)[C@H](C)O1 (stereo partly drawn) | -10.5% (active) | 0.341% (active) | 4.15% (active) | 9.77% (active) | 4.65% (active) | 8.44% (active) | 4.86% (active) | -2.36% (active) | -12.9% (active) | 72.9% | -0.159% (active) | -56.5% (active) | -82.6% (active) | 1.37% (active) | 4.42% (active) | 3.07% (active) | -45.9% (active) | -14.2% (active)
NCCn1cc(-c2nc(-c3c[nH]c4ncccc34)cs2)c2cc(F)ccc21 | -5.68% (active) | 59.2% | 76.1% | 92.6% | 59.8% | 78.9% | 47.1% | 85.6% | 81.9% | 86.4% | 26.3% | 95.7% | 81.7% | 50.2% | 57.2% | 61.4% | 96.2% | 65.6%
Cc1cccc(C)c1NC(=O)CSC(=S)N1CCCCC1 | 101% | 104% | 105% | 101% | 106% | 110% | 90.7% | 103% | 96.8% | 103% | 85.4% | 105% | 110% | 103% | 97.8% | 99.7% | 100% | 97.8%
